Drawing on PubChem BioAssay (NCI), this text covers growth for eight compounds.

The structures appear in SMILES notation. The panel holds about 83,000 compounds, 20% with a hit somewhere; the sample as a whole holds those more often.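 The endpoint reported here, percent growth, reads 100 for growth as untreated, 0 for no net growth and -100 for all cells dead.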 Values without a mark were called inactive. Active and inactive are the calls of the source. The calls were made as follows: active = growth percent below 10; inactive = the rest.

Among the test systems are HCT-15 colon; HT29 colon; SNB-75 CNS; SNB-19 CNS; U251 CNS; PC-3 prostate; SK-MEL-5 melanoma; UACC-62 melanoma; LOX IMVI melanoma; SK-MEL-28 melanoma; SK-MEL-2 melanoma; EKVX NSCLC; SN12C renal; UO-31 renal; TK-10 renal; ACHN renal; CAKI-1 renal; CCRF-CEM leukemia; MOLT-4 leukemia.
Common to all, as to test: NCI-60 one-dose screen, 48 h (100 = growth as untreated, 0 = no growth, -100 = all killed)
Holding throughout (settings): 10 µM unless noted

On to `O=C1OC(=O)C2C1CC=CC2c1ccccc1` (configuration not stated), for which the growth in the assay on HCT-15 colon was 105%; in the assay on HT29 colon it was 86.3%; with SNB-75 CNS, 83.7%; in the assay on SNB-19 CNS, 93.7%; in the assay on U251 CNS it was 87.8%; in the assay on PC-3 prostate, 73.1%. For the same compound, the growth with SK-MEL-5 melanoma was 98.6%; with UACC-62 melanoma it was 94.4%; in the assay on LOX IMVI melanoma, 71.7%; in the assay with SK-MEL-28 melanoma, 91.8%; with SK-MEL-2 melanoma, 97.3%; in the assay on EKVX NSCLC, 90.9%. The growth in the assay on SN12C renal was 87.6%; in the assay with UO-31 renal, 88.9%; in the assay on TK-10 renal, 102%; with ACHN renal it was 104%; in the assay with CAKI-1 renal, 102%; in the assay with CCRF-CEM leukemia it was 84.2%. Further, the growth in the assay on MOLT-4 leukemia was 90.6%.

For `COc1ccc(C2=C(c3ccccc3)c3ccc(OC(C)=O)cc3OC2(C)C)cc1`, the growth in the assay with HCT-15 colon was 80.4%; with HT29 colon, 105%; with SNB-75 CNS it was 118%; in the assay on SNB-19 CNS, 111%; in the assay with U251 CNS, 95.7%; in the assay with PC-3 prostate, 72.4%. Besides, the growth is 93.1% with SK-MEL-5 melanoma; 83.5% in the assay with UACC-62 melanoma; 71.4% in the assay with LOX IMVI melanoma; 100% with SK-MEL-28 melanoma; 94.9% in the assay on SK-MEL-2 melanoma; 82.3% in the assay on EKVX NSCLC. Moreover, the growth with SN12C renal is 93%; in the assay on UO-31 renal, 90.6%; in the assay on TK-10 renal, 116%; in the assay on ACHN renal, 76.3%; in the assay on CAKI-1 renal, 67.8%; in the assay on CCRF-CEM leukemia, 50.3%. Also, the growth with MOLT-4 leukemia is 4.69% (active).

`CCCCCN1C=C/C(=C\C(=O)N(C)c2ccc(Br)cc2)c2ccccc21`: the growth with HCT-15 colon was 102%; with HT29 colon, 91.6%; with SNB-75 CNS it was 91.6%; with SNB-19 CNS it was 99.6%; in the assay with U251 CNS it was 92.4%; in the assay on PC-3 prostate, 97.3%. Moreover, the growth was 97.9% with SK-MEL-5 melanoma; 93.7% in the assay on UACC-62 melanoma; 87.6% in the assay on LOX IMVI melanoma; 105% with SK-MEL-28 melanoma; 109% with SK-MEL-2 melanoma; 84.8% in the assay on EKVX NSCLC. The growth in the assay on SN12C renal was 97.6%; in the assay on UO-31 renal, 77.6%; with TK-10 renal it was 102%; in the assay with ACHN renal, 113%; with CAKI-1 renal it was 86.7%; with CCRF-CEM leukemia, 97.9%. The growth in the assay with MOLT-4 leukemia is 85%.

For `NC(=O)c1cccc(-n2ccc3cc(NC(=O)Nc4cc(C(F)(F)F)cc(C(F)(F)F)c4)ccc32)n1`, the growth is 37.1% in the assay with HCT-15 colon; 52.6% with HT29 colon; 41% in the assay with SNB-75 CNS; 42% in the assay on SNB-19 CNS; 36.7% in the assay on U251 CNS; 32.4% with PC-3 prostate. The growth with SK-MEL-5 melanoma is 69%; in the assay on UACC-62 melanoma, 52.9%; with LOX IMVI melanoma, 50.9%; with SK-MEL-28 melanoma, 69.3%; in the assay with SK-MEL-2 melanoma, 76.6%; in the assay with EKVX NSCLC it was 40.5%. For the same compound, the growth was 35.9% in the assay on SN12C renal; 47.4% in the assay on UO-31 renal; 62.8% in the assay on TK-10 renal; 39.9% in the assay with ACHN renal; 41.4% with CAKI-1 renal; 53.7% with CCRF-CEM leukemia. For the same compound, in the assay on MOLT-4 leukemia, the growth is 26.4%.

As to `CC(O)(CO)c1ccccc1` (configuration not stated), the growth is 97.8% in the assay on HCT-15 colon; 102% with HT29 colon; 92.5% in the assay on SNB-75 CNS; 98.3% in the assay on SNB-19 CNS; 101% in the assay on U251 CNS; 91.7% in the assay on PC-3 prostate. Further, the growth in the assay with SK-MEL-5 melanoma was 102%; in the assay on UACC-62 melanoma, 96%; with LOX IMVI melanoma, 102%; in the assay on SK-MEL-28 melanoma it was 102%; in the assay with SK-MEL-2 melanoma it was 106%; in the assay with EKVX NSCLC, 96.3%. Besides, the growth was 98.8% in the assay with SN12C renal; 91% with UO-31 renal; 110% in the assay with TK-10 renal; 95.2% with ACHN renal; 104% in the assay on CAKI-1 renal; 113% with CCRF-CEM leukemia. In addition, in the assay on MOLT-4 leukemia, the growth was 110%.

For `CC(=O)c1c(-c2ccc(OC(F)(F)F)cc2)nc2ccccn12`, the growth in the assay with HCT-15 colon is 94.9%; with HT29 colon, 74.2%; with SNB-75 CNS, 91.9%; in the assay with SNB-19 CNS, 99.1%; in the assay with U251 CNS, 89.8%; in the assay with PC-3 prostate, 95.1%. Moreover, the growth is 96.6% with SK-MEL-5 melanoma; 105% with UACC-62 melanoma; 91.6% with LOX IMVI melanoma; 90% in the assay with SK-MEL-28 melanoma; 81.5% with SK-MEL-2 melanoma; 96% with EKVX NSCLC. Moreover, the growth with SN12C renal is 103%; in the assay on UO-31 renal, 81.6%; with TK-10 renal it was 6.58% (active); in the assay on ACHN renal it was 95.7%; with CAKI-1 renal, 92.4%; with CCRF-CEM leukemia, 109%. In addition, the growth in the assay on MOLT-4 leukemia was 118%.

Take `O=c1[nH]c(=O)[nH]c(=S)[nH]1`: the growth in the assay on HCT-15 colon was 103%; with HT29 colon, 99.1%; with SNB-75 CNS, 96.5%; in the assay with SNB-19 CNS, 101%; with U251 CNS, 103%; in the assay with PC-3 prostate it was 102%. Moreover, the growth was 102% in the assay on SK-MEL-5 melanoma; 96.1% in the assay on UACC-62 melanoma; 98.1% with LOX IMVI melanoma; 102% in the assay with SK-MEL-28 melanoma; 103% in the assay on SK-MEL-2 melanoma; 97.8% in the assay on EKVX NSCLC. Further, the growth in the assay with SN12C renal is 94.3%; in the assay with UO-31 renal, 89.2%; in the assay with TK-10 renal it was 95.8%; with ACHN renal, 94.3%; in the assay on CAKI-1 renal it was 94.9%; in the assay with CCRF-CEM leukemia, 101%. For the same compound, the growth in the assay with MOLT-4 leukemia was 105%.

For the compound `c1ccc(-c2nn(-c3ccccc3)[n+](-c3cccc4ccccc34)n2)cc1`, the growth in the assay with HCT-15 colon is 103%; with HT29 colon, 12.1%; in the assay with SNB-75 CNS, 48.4%; in the assay on SNB-19 CNS it was 24.9%; with U251 CNS, 17.7%; with PC-3 prostate, 6.61% (active). In addition, the growth in the assay with SK-MEL-5 melanoma is -30.2% (active); in the assay on UACC-62 melanoma, -2.14% (active); in the assay with LOX IMVI melanoma, 12.7%; in the assay on SK-MEL-28 melanoma, 41.2%; in the assay on SK-MEL-2 melanoma, -11.3% (active); with EKVX NSCLC it was 11.8%. The growth with SN12C renal was 32.7%; with UO-31 renal, 69.1%; in the assay with TK-10 renal, 40.4%; in the assay on ACHN renal, 72.2%; in the assay on CAKI-1 renal, 90.3%; with CCRF-CEM leukemia it was 18.7%. Moreover, the growth with MOLT-4 leukemia was 18.9%.
